Compound activity as filed in PubChem BioAssay.
MOR-DOR ag = agonists of human mu-delta opioid receptor heterodimerization. P35372+P41143. cells, OPRM1-OPRD1 heterodimerization, luminescence. activation, % at 9.3 µM. 340,000 compounds, 0.3% hits;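 note: 0% = vehicle-treated cells and 100% = reference agonist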
Target sequence (P35372 whole entry, looked up): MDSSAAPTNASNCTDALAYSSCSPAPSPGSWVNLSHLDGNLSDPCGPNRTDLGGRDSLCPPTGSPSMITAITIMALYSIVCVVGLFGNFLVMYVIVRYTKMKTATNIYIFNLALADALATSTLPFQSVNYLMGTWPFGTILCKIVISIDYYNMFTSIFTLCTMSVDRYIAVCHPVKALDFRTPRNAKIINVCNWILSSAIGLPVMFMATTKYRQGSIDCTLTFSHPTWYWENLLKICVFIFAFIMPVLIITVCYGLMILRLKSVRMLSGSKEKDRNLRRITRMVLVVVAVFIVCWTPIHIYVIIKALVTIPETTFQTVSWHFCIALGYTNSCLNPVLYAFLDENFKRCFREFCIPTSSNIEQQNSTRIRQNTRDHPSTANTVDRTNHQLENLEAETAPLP
Target sequence (P41143 whole entry, looked up): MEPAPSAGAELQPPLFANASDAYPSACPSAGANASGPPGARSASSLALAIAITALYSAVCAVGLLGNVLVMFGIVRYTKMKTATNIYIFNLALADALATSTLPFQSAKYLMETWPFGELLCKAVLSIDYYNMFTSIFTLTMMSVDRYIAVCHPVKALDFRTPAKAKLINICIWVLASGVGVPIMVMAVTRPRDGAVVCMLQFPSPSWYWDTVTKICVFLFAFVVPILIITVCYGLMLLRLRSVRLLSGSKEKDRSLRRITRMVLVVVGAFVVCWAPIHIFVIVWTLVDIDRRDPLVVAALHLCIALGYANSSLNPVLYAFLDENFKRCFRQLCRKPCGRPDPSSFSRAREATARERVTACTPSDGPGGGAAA
OPRM1-OPRD1 inv = mu-delta opioid heterodimer inverse agonism; 340,000 compounds, 0.21% hits; cell-based MOR-DOR heterodimer luminescence; inhibition, % at 9.3 µM; in the data active = inhibition above about 22%, passing the limit was not always enough;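 note: 0% = cells with DMSO and 100% = wells without cells with DMSO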
HTR5A ag ctr = counter-screen for OPRM1-OPRD1 agonists: human HTR5A agonism; P47898; HTR5A agonist assay, luminescence, cell-based; activation, % at 9.3 µM; 340,000 compounds, 0.61% hits; AID 504692; in the data active = activation mostly above about 9.5%, no sharp cut-off; inactive = mostly below about 7.6%;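 note: 0% = cells with vehicle only and 100% = reference agonist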
HTR5A inv ag = HTR5A inverse agonism, opioid heterodimer counter-screen; P47898; HTR5A cell line, luminescence; inhibition, % at 9.3 µM; 340,000 compounds, 0.083% hits; in the data active = inhibition mostly above about 23%, no sharp cut-off; inactive = mostly below about 18%;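 note: 0% = cells with DMSO and 100% = no-cell wells with DMSO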
Bfl-1 A1 inh = inhibitors of the anti-apoptotic protein A1, read as caspase activation; MEF A1-2A-BIM cells, Caspase-Glo 3/7 luminescence, 3 h; percent of clofoctol response, vehicle zero; caspase activation, % (no concentration beside the values); 330,000 compounds, 0.066% hits;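 active = over half of replicate activation scores above 10%, or exactly half above 10 with the replicate mean above 10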
MOR-DOR ag conf = confirmation of human OPRM1-OPRD1 heterodimerization agonists; cells, MOR-DOR heterodimerization, luminescence complementation; 830 compounds, 45% hits; shares compounds with MOR-DOR ag; activation, % at 9.3 µM;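 note: 0% = vehicle-treated cells and 100% = reference agonist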
HTR5A ag ctr2 = HTR5A agonism, opioid heterodimer counter-screen | shares compounds with MOR-DOR ag | HTR5A agonist counterscreen, cell luminescence | activation, % at 9.3 µM | 830 compounds, 8% hits | AID 504905; in the data active = activation above about 17%;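 note: 0% = vehicle-treated cells and 100% = reference agonist response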
An asterisk follows results filed as active; i = inactive; . = no result shown. Only some compounds are listed: those with a hit (about 1.1% of all), similar ones and a draw of the others. Cut-off read from the data, not from the text of the source, unless noted: active = activation above about 18%; inactive = the rest.

SMILES	MOR-DOR ag	OPRM1-OPRD1 inv	HTR5A ag ctr	HTR5A inv ag	Bfl-1 A1 inh	MOR-DOR ag conf	HTR5A ag ctr2
CC(=O)Nc1cc(-c2nc3ccccc3o2)ccc1Cl	1	-3	0	0	3	.	.
CC1CC(C)(C)NC(=S)N1CCC(=O)N1CCN(c2ccccc2)CC1 (centres undefined)	-2	11	-2	7	2	.	.
Cc1nc2nc(C)n(CCN3CCOCC3)c(=O)c2c(-c2cccc([N+](=O)[O-])c2)c1C(=O)CCCCCCCCCCN1CCC(c2ccccc2)(c2ccccc2)CC1	26*	-113	8	-29	.	131*	6
CCCCNC(=O)C1CCC(CNS(=O)(=O)c2ccc(C)cc2)CC1 (centres undefined)	-1	8	2	10	0	.	.
CCN(c1ccccc1)S(=O)(=O)c1ccc(Cl)c(NC(=O)CN2CCCCCC2)c1	3	-16	2	-5	0	.	.
Cc1cccc(N2CC(C(=O)Nc3ccccc3N3CCOCC3)CC2=O)c1C (centres undefined)	-3	15	2	-6	-1	.	.
COc1cccc(-c2sc3ccc(OC)cc3c2-c2ccc(OCCN3CCCC3)cc2)c1	5	-25	7	-27	.	.	.
OCC1(CCc2ccccc2)CCN(Cc2cc(F)ccc2-n2cccn2)CC1	78*	-407	-1	2	1	92*	-3
O=C(CSc1ccccc1)Nc1ccc(-c2nc3ccccc3[nH]2)cc1	22*	-111	8	-32	0	5	-2
CC(N=C1NS(=O)(=O)c2ccccc21)C(=O)NCc1ccc(F)cc1 (centres undefined)	-2	12	1	-3	1	.	.
O=C(Nc1ccc2c(c1)CCC2)c1cnn2c1NC(c1ccco1)CC2C(F)(F)F (centres undefined)	23*	-104	3	10	0	7	2
COc1ccc(C(C)=O)cc1COC(=O)CCNS(=O)(=O)c1ccc(C)c(C)c1	-1	6	-1	4	-1	.	.
CN(C)C(CNC(=S)Nc1ccccc1Cl)c1cccnc1 (centres undefined)	407*	i	0	5	0	387*	-2
Cc1ccc2sc(N(CCCN(C)C)C(=O)c3ccc(S(=O)(=O)N(C)C)cc3)nc2c1C	-1	4	1	-7	0	.	.
Cc1ccc(OCC(=O)N(C)CC(=O)Nc2ccc(F)cc2)c([N+](=O)[O-])n1	2	-16	-4	12	0	.	.
COc1cc(/C=C/c2cccc[n+]2C)ccc1OCC(=O)Nc1cccc(Cl)c1	0	0	-3	9	0	.	.
COc1ccc(-c2nc(CSCC(=O)NCCC3=CCCCC3)c(C)o2)cc1OC	2	-10	-4	10	0	.	.
Cc1ccccc1/C=N/Nc1ccnc2cc(Cl)ccc12	21*	-129	5	-14	-1	22*	9
COc1ccc(-c2nc(CN3CCC(C(=O)NC4CCCC4)CC3)c(C)o2)cc1OC	110*	i	0	1	1	18*	1
CC1CC(C)(C)NC(=S)N1CCCC(=O)Nc1ccc(F)cc1 (centres undefined)	2	-8	3	-8	0	.	.
Cc1ccc(CCNC(=O)C2CCC(=O)N2Cc2ccc(F)cc2)cc1 (centres undefined)	-1	5	-2	7	0	.	.
Cc1occc1C(=O)Nc1cc(S(=O)(=O)N2CCOCC2)ccc1OC(C)C	-4	15	-1	-2	1	.	.
N#CNC(=Nc1ccccc1)SCc1ccc(C(=O)O)cc1	-1	6	2	-6	0	.	.
CCOc1ccc(Nc2c3ccccc3nc3ccccc23)cc1	20*	-100	-2	-4	1	37*	1
CCOC(=O)c1nnn(CC(=O)N2N=C(c3cc(C)ccc3C)CC2c2ccc(OC)cc2)c1C(=O)OCC (centres undefined)	20*	-109	1	18	-1	2	62*
